Among all 31,000 sequences or so, about 1,400 (4.5%) were called active. This is one part of a sample in which actives are shown more often than they occur.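 How the source made its calls: active means median seed-adjusted z-score above 1 or below -1; inactive means the rest.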
Experiment: Novel Modifiers of Survival Motor Neuron (SMN) Protein: Gene Identification via Genome-wide siRNA Screen;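 further: luminescence tracks full-length SMN protein made from the SMN2 reporter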
Conditions: HEK293T SMN2-luciferase reporter, siRNA knockdown, 72 h; actives lie on both sides
In short: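 Steps: spot 1 pmol siRNA, add Lipofectamine RNAiMax in serum-free DMEM, seed HEK293T SMN2–luciferase reporter cells; incubate 72 h at 37 °C; add ONE-Glo; normalize luminescence to control siRNA, log10, MAD. Candidates: |MAD| > 1.0.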

Sequence | median seed-adjusted z-score
GGAACGGGCUGGAGUUAAATT against FUBP1 | -1.52 (active)
CCAUCGCUUUCAGCAGACATT against DLX6 | 0.0275 (inactive)
GCAAGCGAGUCAACACCAATT against DRD2 | -0.0273 (inactive)
GACUCCCAUUUGAGACUUUTT against ZMAT1 | -0.123 (inactive)
GCAAUAGUCCCAAAAGCAATT against CD6 | -0.33 (inactive)
CCUCCGAAUUCUCAACAUATT against CSNK1E | -0.796 (inactive)
CACCUGAAGUAAAUCGGAUTT against SF3B14 | -1.26 (active)
AGAUCGCUGUCAAAACCCUTT against GFOD1 | 0.923 (inactive)
GACUCAUACCAAUCACGAATT against JMJD1A | 0.466 (inactive)
GCUUGAAGAGUUUGGCUGGTT against DUSP15 | 0 (inactive)
CCUUCUUCUGGAUACCGAUTT against ABCA9 | -0.139 (inactive)
CGUUCGCACAUUCCUUAUATT against KIF6 | -0.0396 (inactive)
GGUGAUGAGUGUUCCUACATT against KCNA4 | -0.634 (inactive)
GCCUUACAACUCUAAUGAATT against ZNF519 | 0.0162 (inactive)
GAGUAGUUUAGAUAAGUUATT against SPAG9 | 0.0795 (inactive)
ACAUGGACAAUGCCGCAGATT against HSPBP1 | 0.368 (inactive)
CAAUCAGCAGAGUUACAUUTT against CPEB3 | 0.086 (inactive)
CUCAGAGAAUAAUCACAAATT against PER2 | -0.113 (inactive)
CCAUCGAUGUCUCUGCUAUTT against ABCA1 | -1.27 (active)
CACCUGUUCUAUCACAGUATT against NOP2 | 1.15 (active)
GCUUUGAUGUGAUUCACCUTT against PRKAG3 | -1.03 (active)
CAUUGUAGAUUACUCAGAATT against RHOT1 | -0.189 (inactive)
CAGGCAAACCGCUACAUCATT against EN1 | 0.761 (inactive)
GGUUGAAGCUUAUUGCAGATT against HARS2 | 0 (inactive)
GGAGCCUAUCAUAACCUUATT against ZNF484 | 0.2 (inactive)
CCAUUGUCACGGGCUUGUATT against ENPP3 | 0.66 (inactive)
CCGCAGAUCCUGUAGACUATT against PARD3B | 0.306 (inactive)

Sequence | median seed-adjusted z-score
GAACCGCUACAAGAACAUUTT against PTPN6 | -0.515 (inactive)
CCGUAAACAUAUGACUAAATT against ZBTB11 | -0.105 (inactive)
AGUUUGUCCUGAAGAAUUATT against PTPN23 | -0.0473 (inactive)
CCUACUAUGUGAGCAAUGATT against EEF1G | -0.206 (inactive)
GGGCUACAAACUGAACAAATT against LOC81691 | -0.285 (inactive)
GAAAUACCCUCACAUGUUATT against LSM2 | -1.48 (active)
CACUCACACCAACCUGUGATT against GNG13 | -0.516 (inactive)
CCACAUCUCUACUCGUGAATT against ULK4 | 0.0834 (inactive)
AGAUCAAGUUUGCCCUAAATT against HDGF2 | 0 (inactive)
CAAGAUCUAUGAUAAGGAUTT against GUCA1B | 0 (inactive)
GGAGGUACGUGGAAAAGCATT against ORC3L | -0.254 (inactive)
GGUUUGUGGUGGAAGAUUATT against PLCD3 | 0.228 (inactive)
CACCUGUACUUAUCCCGAATT against MEGF10 | 0.622 (inactive)
CGAGUGCACUGCUGCCUAUTT against 5-Sep | -0.0749 (inactive)
CCACCUUACUUUCCUGAAUTT against TMEM171 | 0.278 (inactive)
CGGAUGUUCUUUACACUAUTT against HNRNPL | 1.04 (active)
CAUAGUAGAUCAAAUCUUATT against ZNF284 | 0.21 (inactive)
CUGUAAGAUUAAAUCCCAATT against TMTC4 | -1.16 (active)
GAAUAGACCUGAAGACAAATT against CFLAR | -0.413 (inactive)
GAUGAUUUUUGGAGACCUATT against TRPV5 | 0.0879 (inactive)
GGCGAGAAGAGCAACGUAATT against DDX46 | -1.24 (active)
GAACGGCUCUUAAGAUCAATT against CACNA1D | -0.0856 (inactive)
GCACCUGAAUGACACGCAATT against HOXD1 | 0.144 (inactive)
GGGAAUUACCAGUUACGGATT against TMPRSS12 | 0.0961 (inactive)
AGAAUACGAUGACCACCAATT against RING1 | 0.685 (inactive)
CAAUGAACACUACUAACCATT against IL31RA | 0.36 (inactive)
CACUAGUUUUGUUAGCGAATT against ATP13A4 | -1.09 (active)
